# IL1B secr inh: qHTS for Inhibitors of Inflammasome Signaling: IL-1-beta AlphaLISA Primary Screen. THP-1 LPS/ATP IL-1B secretion, AlphaLISA, 16 h; active compounds read low. 4.7% of 360,000 active. activity change, % at 57.5 µM. AID 743279, 2014; in the data active = activity change below about -50%; inconclusive = mostly about -30% to -49%; also: % is scaled to controls: 0 for no effect and ±100 for the full control effect
#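 THP-1 cells pretreated 1 hr with compounds (up to 57.5 uM final), then stimulated with LPS (250 ng/mL final) plus ATP (1.25 mM final); secreted IL-1B measured by AlphaLISA after 16 hr, decreased signal indicating inhibition.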
# HepG2 viability: qHTS for Inhibitors of TGF-b: Cytotox Counterscreen; 0.76% of 410,000 active; Potency, µM (doses to about 46.1 µM), for the others: at the highest dose activity change, negative = cytotoxicity, usual class: cytotoxic; HepG2 CAGA-GFP viability, ATP luminescence, 18 h; AID 588856, 2011; also: potency is read from the fitted curve at half-maximal effect
#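 CellTiter-Glo luminescence gave cytotoxicity after 18 hours at 37 degrees C. The cells were HepG2 CAGA-GFP in 1% FBS DMEM, stimulated with 500 pg/mL TGF-beta after compound addition. %Activity was normalised to no-cell wells (complete cell-killing) and DMSO (no toxicity), and curves were fitted and classified.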
# TDP1 cell CPT: qHTS for Inhibitors of human tyrosyl-DNA phosphodiesterase 1 (TDP1): qHTS in cells in presence of CPT | 12% of 420,000 active | AID 686979, 2013 | chicken DT40 Tdp1-/-;hTDP1 cells + 20 nM CPT, ATP luminescence, 48 h | Potency, µM (doses to about 46.2 µM), inactives show at the highest dose activity change, negative = growth inhibition, actives largely listed as inhibitors; also: potency is read from the fitted curve at half-maximal effect; % is scaled to controls: 0 for no effect and ±100 for the full control effect; nearly all actives have a fitted effect of over 55% in size
#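 Cell growth measured by CellTiter-Glo luminescence after a minimum 48 h, 37 C compound exposure with 20 nM CPT in Tdp1-knockout DT40 cells stably expressing hTDP1, seeded 400/well; qHTS titration format.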
# TDP1 block: qHTS Assay for Inhibitors of Tyrosyl-DNA Phosphodiesterase (TDP1); Tyrosyl-DNA phosphodiesterase 1 (Homo sapiens), Q9NUW8; recombinant TDP1, AlphaScreen DNA substrate cleavage; Potency, µM (doses to about 130 µM), for inactives: top-dose activity change, negative = inhibition, actives largely listed as inhibitors; 0.28% of 350,000 active; AID 485290, 2010; also: potency is read from the fitted curve at half-maximal effect; % is scaled to controls: 0 for no effect and ±100 for the full control effect; nearly all actives have a fitted effect of over 40% in size
# Target sequence (Q9NUW8 whole entry, looked up): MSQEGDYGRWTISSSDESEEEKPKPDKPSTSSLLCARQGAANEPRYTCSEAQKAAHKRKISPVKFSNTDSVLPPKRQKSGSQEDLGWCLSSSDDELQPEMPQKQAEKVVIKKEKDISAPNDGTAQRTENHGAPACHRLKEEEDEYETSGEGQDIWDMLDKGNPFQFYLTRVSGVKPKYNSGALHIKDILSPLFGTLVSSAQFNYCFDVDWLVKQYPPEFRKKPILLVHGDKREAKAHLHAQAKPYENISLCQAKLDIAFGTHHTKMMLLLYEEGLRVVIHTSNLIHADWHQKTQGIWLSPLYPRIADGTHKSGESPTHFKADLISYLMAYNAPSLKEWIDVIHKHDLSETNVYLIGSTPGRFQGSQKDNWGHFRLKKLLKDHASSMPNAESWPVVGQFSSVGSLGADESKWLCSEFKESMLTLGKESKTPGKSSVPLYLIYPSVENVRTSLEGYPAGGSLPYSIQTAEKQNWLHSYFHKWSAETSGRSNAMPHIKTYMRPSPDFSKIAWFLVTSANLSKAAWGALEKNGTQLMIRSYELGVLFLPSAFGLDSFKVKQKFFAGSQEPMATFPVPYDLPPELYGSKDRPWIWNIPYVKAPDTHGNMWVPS
#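 Enzyme-compound mixtures sat 15 min at room temperature, followed by a 5 min reaction with 15 nM final substrate and 10 min with AlphaScreen beads. Recombinant human Tdp1 was used at 1 nM final.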
# TGFb inhibitor: qHTS for Inhibitors of TGF-b; Potency, µM (titrated, usually from 46.1 µM), inactives show at the top dose activity, negative = inhibition, usual class: inhibitors; 1.2% of 410,000 active; HepG2 CAGA-GFP TGF-b/SMAD3 reporter, GFP fluorescence, 18 h; TGF-beta stimulated, 500 pg/mL final; AID 588855, 2011; also: potency is read from the fitted curve at half-maximal effect; % is scaled to controls: 0 for no effect and ±100 for the full control effect; nearly all actives have a fitted effect of over 65% in size
#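 Read-out: total well GFP (ex488/em500-530) summed from mean per-cell fluorescence. Cells: HEPG2 CAGA-GFP, 1% FBS DMEM, 18 h at 37 degrees C with 500 pg/mL final TGF-beta. Unstimulated wells served as the full-inhibition control; stimulated DMSO wells = 0%.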
# DT40 TDP1 no CPT: qHTS for Inhibitors of human tyrosyl-DNA phosphodiesterase 1 (TDP1): qHTS in cells in absence of CPT. DT40 Tdp1-/- hTDP1 cells, no CPT, ATP luminescence, 48 h. Potency, µM (series often up to 46.2 µM), inactives show top-dose activity change, negative = growth inhibition, actives largely listed as inhibitors. 15% of 420,000 active. AID 686978, 2013; also: potency is read from the fitted curve at half-maximal effect; % is scaled to controls: 0 for no effect and ±100 for the full control effect; nearly all actives have a fitted effect of over 55% in size
#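 DT40 Tdp1-/-;hTDP1 cells, no CPT (DMSO vehicle only), 400 cells/well; compounds pin-transferred; ≥48 hr, 37 °C; CellTiter-Glo 30 min RT dark, luminescence read.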
# * hit, by the source's call; ? = inconclusive; · = no result given; ! = repeats disagree; [ ] = another dose, or the depositor's remark. A selection: hits, their analogues and other compounds. The true share with any hit is near 18%. Unless noted, calls follow the shape of the dose curve; as a rule, active = well fitted curve in the direction sought with a large enough effect; inconclusive = small, poorly fitted or top-dose-only effect, or another doubt; inactive = no such curve, though single readings can be large; an effect the other way counts as inactive or inconclusive.
SMILES,IL1B secr inh,HepG2 viability,TDP1 cell CPT,TDP1 block,TGFb inhibitor,DT40 TDP1 no CPT
COc1ccccc1C=NN=C(N)C(N)=NN=Cc1ccccc1OC,-3.8,-4.0%,?,·,-0.9%,-87.0%
CCCCCc1cc(=O)oc2c(C(CCN3CCCC3)c3ccc4c(c3)OCO4)c(OC)cc(OC)c12 (stereo unspecified),·,-97.5%,·,19.7%,?,·
CCc1nc(SCC(=O)NCc2ccc(F)cc2)c2c(=O)n(C)c(=O)n(C)c2n1,15.4,19.4%,-2.5%,6.5%,19.2%,-5.0%
CCc1nc(CN2CCCC(C(=O)c3ccc4c5c(cccc35)CC4)C2)c(C)[nH]1 (stereo unspecified),-99.9*,-43.5%,?,5.1%,?,16.4µM*
CCOc1ccccc1N=c1oc2cc(O)ccc2cc1C(=O)NCC1CCCO1 (stereo unspecified),0.0,-45.5%,11.2µM*,-6.1%,10.1%,?
C[C@@H]1CN([C@@H](C)CO)C(=O)c2cc(-c3ccccc3F)cnc2O[C@H]1CN(C)Cc1cccc(F)c1,-22.4,-5.4%,?,·,-1.6%,23.1µM*
Cn1ncc(C#N)c1/N=C/N(Cc1ccccc1)Cc1ccccc1,31.3,-25.2%,14.6µM*,4.4%,-11.7%,?
Fc1ccc(CNc2nc(-c3cccnc3)nc3ccccc23)cc1,-68.6*,-73.6%,?,9.0%,?,18.4µM*
Cc1cccc(NC(=S)NC2CCCCC2)n1,45.1,-1.2%,25.9µM*,·,0.0%,?
CCN1C(=O)CCN(C2CCCC2)c2nc(Nc3ccc(C(=O)NC4CCN(C)CC4)cc3OC)ncc21,51.6,-68.6%,5.17µM*,·,?,7.31µM*
CCN(c1ccccc1)S(=O)(=O)c1cc2c3c(c1)C(C)C(=O)N3CCC2 (stereo unspecified),8.2,4.4%,18.4µM*,0.7%,-2.3%,16.4µM*
CS(=O)(=O)c1ccc2nc(NC(=O)c3cccs3)sc2c1,62.4,10µM*,11.6µM*,6.2%,-21.9%,?
O=C(CCn1cnc2ccccc2c1=O)Nc1ccc(S(=O)(=O)N2CCCC2)cc1,-0.3,5.3%,2.6%,8.2%,0.0%,10.7%
C[C@@H](C(=O)OCC(=O)c1ccc(F)c(F)c1)N1C(=O)C2CCCCC2C1=O (stereo partly specified),20.1,-9.3%,-15.7%,0.9%,0.9%,3.4%
COc1cccc(N2CCN(C(=O)Cn3ncc4c3-c3ccccc3OC4)CC2)c1,·,-7.9%,-24.0%,1.0%,-24.4%,23.1µM*
CCCCOc1ccccc1C(=O)N(Cc1cccc(F)c1)C1CCS(=O)(=O)C1 (stereo unspecified),·,-27.8%,?,0.0%,?,?
CCOc1ccc(NC(=O)CSc2nc3ccsc3c(=O)n2C(C)CC)cc1 (stereo unspecified),·,8.9%,?,4.4%,-2.9%,10.3µM*
COC(=O)C(C)(C)ONC(=O)Nc1ccc(Br)cc1,0.0,6.1%,23.1µM*,5.5%,6.9%,-13.7%
COc1ccccc1C1C=C(c2ccc(C)cc2)Nc2nnnn21 (stereo unspecified),?,-20.5%,18.4µM*,6.2%,-16.2%,20.6µM*
c1ccc2c(c1)SCc1c-2[nH]c2ccccc12,·,·,·,18.7%,·,·
COc1ccccc1N1CCN(C(=O)CSc2nc3ccccc3nc2N2CCC(C)CC2)CC1,?,-4.5%,20.6µM*,-2.4%,2.2%,23.1µM*
CCS(=O)(=O)N1CC(=O)N(c2cc(Cl)ccc2C)C(C)(C(=O)NC2CCCCCC2)C1 (stereo unspecified),·,-3.9%,?,6.2%,0.0%,-26.7%
COC(=O)Cc1c(C)c2cc3c(c(C)c2oc1=O)OCN(CCc1ccc(F)cc1)C3,·,-24.6%,?,8.6%,-0.7%,?
CC(=O)c1cccc(-c2ccnc3c2CC(C(=O)Nc2cccc(OC(F)(F)F)c2)O3)c1 (stereo unspecified),-5.8,-31.2%,-4.3%,·,?,?
CC1CCCCC12NC(=O)N(CC(=O)Nc1ccc(Cl)c(S(=O)(=O)N3CCOCC3)c1)C2=O (stereo unspecified),24.3,5.9%,?,0.2%,10.9%,18.4µM*
SMILES,IL1B secr inh,HepG2 viability,TDP1 cell CPT,TDP1 block,TGFb inhibitor,DT40 TDP1 no CPT
CC(NS(C)(=O)=O)C(c1cccs1)N1CCN(Cc2ccccc2)CC1 (stereo unspecified),8.4,-3.9%,?,3.3%,-7.7%,?
Cc1onc(-c2ccccc2)c1C(=O)NC(=S)NNC(=O)c1ccccc1O,100.0,-13.9%,3.66µM*,10.7%,-25.9%,3.26µM*
COc1ccccc1CNC(=O)c1ccc(N2CCCC2)c(NC(=O)NCc2ccc(C)cc2)c1,·,-16.8%,?,1.2%,?,?
Cn1ccc2c(N3CCOCC3)cc3c(c21)C1CCC3C1 (stereo unspecified),-3.0,-0.1%,-27.9%,·,-0.8%,?
Cc1noc(C)c1COc1ccc(C(=O)OCC(=O)NCc2ccccc2Cl)cc1,-8.1,1.9%,?,1.8%,?,29.1µM*
CCOC(=O)c1ccc(Nc2nc(-c3cccnc3)nc3ccccc23)cc1,-21.4,-10.1%,16.4µM*,-1.9%,-15.6%,9.2µM*
c1ccc2c(c1)OCCOCCOCCOCCOCCOc1ccccc1OCCOCCOCCO2,-73.2*,-27.6%,8.2µM*,2.5%,-8.0%,14.6µM*
CN(C)c1nc(N)nc2c1ncn2C1OC(CO)CC1O (stereo unspecified),-28.2,0.2%,?,·,5.9%,?
O=[N+]([O-])c1ccc(Sc2ccccn2)nc1,9.5,-12.4%,-0.8%,9.6%,-19.0%,12.0%
Cc1ccc(Cn2c(C(=O)Nc3cccc(Cl)c3)cc3sccc32)cc1,·,-29.0%,18.4µM*,3.8%,?,?
CCOC(=O)[C@@H]1[C@H]2COc3cc(OC)ccc3[C@H]2N2C(=O)N(c3cccc(Cl)c3)C(=O)[C@]12C,?,-12.5%,14.6µM*,·,-4.4%,?
CC(C)CCNC(=O)c1sc2ccc(S(=O)(=O)N3CCCCC3)cc2c1N,-52.2*,-18.3%,23.1µM*,1.4%,-22.1%,20.6µM*
Cc1nn(Cc2ccccc2)c2c1C(c1cccc(Cl)c1)C(C#N)=C(N)O2 (stereo unspecified),62.0,-33.2%,23.1µM*,5.0%,5.1%,18.4µM*
O=C(O)c1ccccc1-c1ccccc1C(=O)Nc1cccc(-c2nc3ccccc3o2)c1,-9.1,-0.2%,-16.5%,-6.0%,3.3%,-33.4%
NS(=O)(=O)c1cccc(NC(=O)COC(=O)CCN2C(=O)c3ccccc3C2=O)c1,-7.4,-2.6%,-0.8%,0.1%,0.9%,18.2%
COc1ccccc1C1CN(CCNC(=O)c2cnsn2)Cc2ccccc2O1 (stereo unspecified),·,·,-7.3%[9.04 µM],·,·,-56.6%
COc1ccc(C(=O)Nc2nnc(C3=COCCO3)o2)cc1,10.6,-1.3%,-25.9%,8.4%,-2.1%,-10.9%
COc1ccc(C(=O)N2CCC3(CC2)CCN(c2cccc(-c4ccccc4)c2)CC3)cc1,·,·,0.116µM*,·,·,0.231µM*
CCOC(=O)c1cccc(Nc2nc(C)cc(C)n2)c1,44.3,11.2%,2.9%,0.0%,4.6%,-4.6%
